# Measurements taken from the supplement of paper PMC4466140.
# What was measured:
# Assay in all cases: SPOT peptide array binding signal intensity (averaged, normalized) (arbitrary units (background-subtracted, floor 0; scale differs between SH3 domains)); higher = stronger binding of the SH3 domain to the peptide
# SpBzz1-D2 = molecular target: SpBzz1-D2
# Method in brief: (§1)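 Binding signal is given in arbitrary units that differ between domains and is the normalized, background-subtracted spot intensity averaged across replicates. Each GST-SH3 fusion from one of four yeast species was made in E. coli BL21(DE3), purified on glutathione Sepharose and incubated at 10 μg/ml overnight at 4°C on cellulose-bound synthetic 15-mer peptides in which cysteines were replaced by serines. Detection used anti-GST antibody, an HRP anti-mouse secondary and luminol, followed by imaging and Genespotter quantification.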
# SpCyk3 = molecular target: SpCyk3
# Method in brief: as §1
# SpHof1 = molecular target: SpHof1
# Method in brief: as §1
# SpHof1-2 = molecular target: SpHof1-2
# Method in brief: as §1
# SpHof1-3 = molecular target: SpHof1-3
# Method in brief: as §1
# SpHse1 = molecular target: SpHse1
# Method in brief: as §1
# SpLsb1 = molecular target: SpLsb1
# Method in brief: as §1
# SpLsb4 = molecular target: SpLsb4
# Method in brief: as §1
# SpMyo1 = molecular target: SpMyo1
# Method in brief: as §1
# SpNbp2 = molecular target: SpNbp2
# Method in brief: as §1
# SpPex13 = molecular target: SpPex13
# Method in brief: as §1
# SpRvs167 = molecular target: SpRvs167
# Method in brief: as §1
# SpSla1-D1-D2 = molecular target: SpSla1-D1-D2
# Method in brief: as §1
# SpSla1-D3 = molecular target: SpSla1-D3
# Method in brief: as §1
# AgAbp1 = molecular target: AgAbp1
# Method in brief: as §1
# AgBbc1 = molecular target: AgBbc1
# Method in brief: as §1
# AgBem1-D1 = molecular target: AgBem1-D1
# Method in brief: as §1
# AgBzz1-D1 = molecular target: AgBzz1-D1
# Method in brief: as §1
# AgBzz1-D2 = molecular target: AgBzz1-D2
# Method in brief: as §1
# AgCyk3 = molecular target: AgCyk3
# Method in brief: as §1
# AgFus1 = molecular target: AgFus1
# Method in brief: as §1
# AgHof1 = molecular target: AgHof1
# Method in brief: as §1
# AgHse1 = molecular target: AgHse1
# Method in brief: as §1
# AgLsb1 = molecular target: AgLsb1
# Method in brief: as §1
# AgLsb4 = molecular target: AgLsb4
# Method in brief: as §1
# AgMyo5 = molecular target: AgMyo5
# Method in brief: as §1
# AgNbp2 = molecular target: AgNbp2
# Method in brief: as §1
# AgRvs167 = molecular target: AgRvs167
# Method in brief: as §1
# AgSho1 = molecular target: AgSho1
# Method in brief: as §1
# AgSla1-D1-D2 = molecular target: AgSla1-D1-D2
# Method in brief: as §1
# AgSla1-D3 = molecular target: AgSla1-D3
# Method in brief: as §1
# CaAbp1-D1 = molecular target: CaAbp1-D1
# Method in brief: as §1
# CaAbp1-D2 = molecular target: CaAbp1-D2
# Method in brief: as §1
# CaBbc1 = molecular target: CaBbc1
# Method in brief: as §1
# CaBem1-D1 = molecular target: CaBem1-D1
# Method in brief: as §1
# CaBzz1-D1 = molecular target: CaBzz1-D1
# Method in brief: as §1
# CaBzz1-D2 = molecular target: CaBzz1-D2
# Method in brief: as §1
# CaCyk3 = molecular target: CaCyk3
# Method in brief: as §1
# CaFus1 = molecular target: CaFus1
# Method in brief: as §1
# CaHof1 = molecular target: CaHof1
# Method in brief: as §1
# CaHse1 = molecular target: CaHse1
# Method in brief: as §1
# CaLsb1 = molecular target: CaLsb1
# Method in brief: as §1
# CaLsb4 = molecular target: CaLsb4
# Method in brief: as §1
# CaMyo5 = molecular target: CaMyo5
# Method in brief: as §1
# CaNbp2 = molecular target: CaNbp2
# Method in brief: as §1
# CaRvs167 = molecular target: CaRvs167
# Method in brief: as §1
# CaRvs167-3 = molecular target: CaRvs167-3
# Method in brief: as §1
# CaSho1 = molecular target: CaSho1
# Method in brief: as §1
# CaSla1-D1-D2 = molecular target: CaSla1-D1-D2
# Method in brief: as §1
# CaSla1-D3 = molecular target: CaSla1-D3
# Method in brief: as §1
# ScAbp1 = molecular target: ScAbp1
# Method in brief: as §1
# ScBbc1 = molecular target: ScBbc1
# Method in brief: as §1
# ScBem1-D1 = molecular target: ScBem1-D1
# Method in brief: as §1
# ScBzz1-D1 = molecular target: ScBzz1-D1
# Method in brief: as §1
# ScBzz1-D2 = molecular target: ScBzz1-D2
# Method in brief: as §1
# ScCyk3 = molecular target: ScCyk3
# Method in brief: as §1
# ScFus1 = molecular target: ScFus1
# Method in brief: as §1
# ScHof1 = molecular target: ScHof1
# Method in brief: as §1
# ScHse1 = molecular target: ScHse1
# Method in brief: as §1
# ScLsb1 = molecular target: ScLsb1
# Method in brief: as §1
# ScLsb2 = molecular target: ScLsb2
# Method in brief: as §1
# ScLsb3 = molecular target: ScLsb3
# Method in brief: as §1
# ScLsb4 = molecular target: ScLsb4
# Method in brief: as §1
# ScMyo3 = molecular target: ScMyo3
# Method in brief: as §1
# ScMyo5 = molecular target: ScMyo5
# Method in brief: as §1
# ScNbp2 = molecular target: ScNbp2
# Method in brief: as §1
# ScPex13 = molecular target: ScPex13
# Method in brief: as §1
# ScRvs167 = molecular target: ScRvs167
# Method in brief: as §1
# ScSho1 = molecular target: ScSho1
# Method in brief: as §1
# ScSla1-D1-D2 = molecular target: ScSla1-D1-D2
# Method in brief: as §1
# ScSla1-D3 = molecular target: ScSla1-D3
# Method in brief: as §1
# SpAbp1-D1 = molecular target: SpAbp1-D1
# Method in brief: as §1
# SpBbc1 = molecular target: SpBbc1
# Method in brief: as §1
# SpBzz1-D1 = molecular target: SpBzz1-D1
# Method in brief: as §1
binder,measurement,setting,value
VNFRRIPTGPDSPPT,SPOT peptide array binding signal intensity,SpBzz1-D2,0.25
same,SPOT peptide array binding signal intensity,SpCyk3,≤ 0
same,SPOT peptide array binding signal intensity,SpHof1,178
same,SPOT peptide array binding signal intensity,SpHof1-2,6
same,SPOT peptide array binding signal intensity,SpHof1-3,0.75
same,SPOT peptide array binding signal intensity,SpHse1,192
same,SPOT peptide array binding signal intensity,SpLsb1,≤ 0
same,SPOT peptide array binding signal intensity,SpLsb4,27.5
same,SPOT peptide array binding signal intensity,SpMyo1,2.5
same,SPOT peptide array binding signal intensity,SpNbp2,14.5
same,SPOT peptide array binding signal intensity,SpPex13,≤ 0
same,SPOT peptide array binding signal intensity,SpRvs167,10.7
same,SPOT peptide array binding signal intensity,SpSla1-D1-D2,≤ 0
same,SPOT peptide array binding signal intensity,SpSla1-D3,≤ 0
GKKVRPLLVLLLSRA,SPOT peptide array binding signal intensity,AgAbp1,≤ 0
same,SPOT peptide array binding signal intensity,AgBbc1,≤ 0
same,SPOT peptide array binding signal intensity,AgBem1-D1,≤ 0
same,SPOT peptide array binding signal intensity,AgBzz1-D1,23.5
same,SPOT peptide array binding signal intensity,AgBzz1-D2,2
same,SPOT peptide array binding signal intensity,AgCyk3,5
same,SPOT peptide array binding signal intensity,AgFus1,3030
same,SPOT peptide array binding signal intensity,AgHof1,0.5
same,SPOT peptide array binding signal intensity,AgHse1,1180
same,SPOT peptide array binding signal intensity,AgLsb1,≤ 0
same,SPOT peptide array binding signal intensity,AgLsb4,702
same,SPOT peptide array binding signal intensity,AgMyo5,≤ 0
same,SPOT peptide array binding signal intensity,AgNbp2,280
same,SPOT peptide array binding signal intensity,AgRvs167,1.5
same,SPOT peptide array binding signal intensity,AgSho1,795
same,SPOT peptide array binding signal intensity,AgSla1-D1-D2,≤ 0
same,SPOT peptide array binding signal intensity,AgSla1-D3,1
same,SPOT peptide array binding signal intensity,CaAbp1-D1,208
same,SPOT peptide array binding signal intensity,CaAbp1-D2,134
same,SPOT peptide array binding signal intensity,CaBbc1,0.5
same,SPOT peptide array binding signal intensity,CaBem1-D1,≤ 0
same,SPOT peptide array binding signal intensity,CaBzz1-D1,45
same,SPOT peptide array binding signal intensity,CaBzz1-D2,8
same,SPOT peptide array binding signal intensity,CaCyk3,9
same,SPOT peptide array binding signal intensity,CaFus1,3530
same,SPOT peptide array binding signal intensity,CaHof1,1.5
same,SPOT peptide array binding signal intensity,CaHse1,120
same,SPOT peptide array binding signal intensity,CaLsb1,≤ 0
same,SPOT peptide array binding signal intensity,CaLsb4,7.5
same,SPOT peptide array binding signal intensity,CaMyo5,≤ 0
same,SPOT peptide array binding signal intensity,CaNbp2,1520
same,SPOT peptide array binding signal intensity,CaRvs167,28.3
same,SPOT peptide array binding signal intensity,CaRvs167-3,50.8
same,SPOT peptide array binding signal intensity,CaSho1,562
same,SPOT peptide array binding signal intensity,CaSla1-D1-D2,≤ 0
same,SPOT peptide array binding signal intensity,CaSla1-D3,28
same,SPOT peptide array binding signal intensity,ScAbp1,3.5
same,SPOT peptide array binding signal intensity,ScBbc1,≤ 0
same,SPOT peptide array binding signal intensity,ScBem1-D1,≤ 0
same,SPOT peptide array binding signal intensity,ScBzz1-D1,18
same,SPOT peptide array binding signal intensity,ScBzz1-D2,104
same,SPOT peptide array binding signal intensity,ScCyk3,41
same,SPOT peptide array binding signal intensity,ScFus1,1690
same,SPOT peptide array binding signal intensity,ScHof1,≤ 0
same,SPOT peptide array binding signal intensity,ScHse1,1540
same,SPOT peptide array binding signal intensity,ScLsb1,≤ 0
same,SPOT peptide array binding signal intensity,ScLsb2,≤ 0
same,SPOT peptide array binding signal intensity,ScLsb3,97
same,SPOT peptide array binding signal intensity,ScLsb4,≤ 0
same,SPOT peptide array binding signal intensity,ScMyo3,≤ 0
same,SPOT peptide array binding signal intensity,ScMyo5,≤ 0
same,SPOT peptide array binding signal intensity,ScNbp2,237
same,SPOT peptide array binding signal intensity,ScPex13,≤ 0
same,SPOT peptide array binding signal intensity,ScRvs167,9.67
same,SPOT peptide array binding signal intensity,ScSho1,1560
same,SPOT peptide array binding signal intensity,ScSla1-D1-D2,≤ 0
same,SPOT peptide array binding signal intensity,ScSla1-D3,5.5
same,SPOT peptide array binding signal intensity,SpAbp1-D1,52.5
same,SPOT peptide array binding signal intensity,SpBbc1,0.5
same,SPOT peptide array binding signal intensity,SpBzz1-D1,21.5
same,SPOT peptide array binding signal intensity,SpBzz1-D2,≤ 0
same,SPOT peptide array binding signal intensity,SpCyk3,7
same,SPOT peptide array binding signal intensity,SpHof1,157
same,SPOT peptide array binding signal intensity,SpHof1-2,27.8
same,SPOT peptide array binding signal intensity,SpHof1-3,758
same,SPOT peptide array binding signal intensity,SpHse1,1200
same,SPOT peptide array binding signal intensity,SpLsb1,≤ 0
same,SPOT peptide array binding signal intensity,SpLsb4,41
same,SPOT peptide array binding signal intensity,SpMyo1,3.75
same,SPOT peptide array binding signal intensity,SpNbp2,1290
same,SPOT peptide array binding signal intensity,SpPex13,3
same,SPOT peptide array binding signal intensity,SpRvs167,6.83
same,SPOT peptide array binding signal intensity,SpSla1-D1-D2,1
same,SPOT peptide array binding signal intensity,SpSla1-D3,≤ 0
